Source: PubChem BioAssay (Broad Institute)
Only some compounds are listed: those with a hit (about 2.2% of all), similar ones and a draw of the others.
PAX8 reporter – PAX8 transcriptional activity inhibition | RMG-I TPO-luciferase reporter, SteadyGlo, 24 h | 360,000 compounds, 1.2% hits | inhibition, % at 12.6 µM | AID 652154;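 active means mean replicate inhibition at least 60% with every replicate also reaching 60%; inconclusive means only one of the two criteria is met; inactive means mean below 60% and not all replicates reaching 60%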;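 further: luciferase light reporting Pax8 driven TPO promoter activity; plate controls were median of neutral control wells for no effect and mitoxantrone controls for full effect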
EWS-Fli inh – blocks EWS/Fli oncoprotein-driven transcription; A673 NR0B1-luciferase reporter, viability-normalised; inhibition, % at 12.6 µM; 350,000 compounds, 0.67% hits;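 active means mean inhibition of at least 50% after viability correction, with every replicate also passing that limit; inconclusive means mean reaches 50% but only one of two replicates passes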;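 further: firefly luciferase signal divided by Alamar Blue viability fluorescence both relative to DMSO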
Shn3 inh set2 – Schnurri-3 reporter inhibition in Clone20 osteoblasts. 360,000 compounds, 0.52% hits. Clone20 osteoblast Shn3 3'UTR firefly luciferase, 24 h. inhibition, % at 12.5 µM;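 active means mean inhibition of at least 75% with every replicate also reaching 75%; inconclusive means mean inhibition at least 75% but some replicate below; inactive means mean inhibition below 75%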;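 further: 0% = median of neutral control wells and 100% = pilot-screen positive control compound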
TRPM1 prom inh – reduces MITF-dependent TRPM1 promoter luciferase signal | SK-MEL-5 TRPM1 promoter luciferase, 24 h | inhibition, % at 12.5 µM | 330,000 compounds, 0.83% hits | AID 488899;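 active means mean inhibition across replicates of 60% or more, whatever share of single replicates reaches that level; inconclusive means some that reach 60%, reason not given; inactive means mean inhibition across replicates below 60%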
LGR2 inh – inhibitors of bursicon-induced Drosophila LGR2 receptor cAMP signaling | inhibition, % at 9.99 µM | HEK293 LGR2, CRE-luciferase, bursicon-stimulated, 4 h | AID 720647 | 380,000 compounds, 0.35% hits;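 active means drop in luminescence signal, shown as inhibition above about 50% in the replicate tests, limit read from the data, passing the limit was not always enough; inconclusive means probably only some replicates passing the limit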;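 further: agonist challenge used bursicon conditioned medium at about half maximal strength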
LMP1 NFkB inh – reduces LMP1-driven NF-kappaB luciferase signal; LMP1-induced NF-kappaB luciferase reporter cells, luminescence; inhibition, % at 12.5 µM; 350,000 compounds, 0.69% hits; AID 504558; in the data active means inhibition above about 41%; inconclusive means no clear call, values can overlap the other calls;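 further: 0% = neutral control wells and 100% = reference inhibitor control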
Numbers without * were called inactive; ? = inconclusive; nt = no result shown.

SMILES	PAX8 reporter	EWS-Fli inh	Shn3 inh set2	TRPM1 prom inh	LGR2 inh	LMP1 NFkB inh
O=C(CSc1nc2ncc(Cl)cc2[nH]1)N1CCOCC1	-22	-7	86*	-4	-6	-4
Cc1noc(C)c1NC(=O)Nc1ccc2c(c1)C(=O)N([C@H](C)CO)C[C@@H](C)[C@H](CN(C)Cc1ccc(C(=O)O)cc1)O2	nt	-4	nt	nt	0	nt
O=C(c1ccccc1[N+](=O)[O-])n1cnc2ccccc21	-21	6	-3	-11	-26	-1
COc1ccc2[nH]c3c(=O)n(CCCCC(=O)N4CCC(C(N)=O)CC4)c(=S)[nH]c3c2c1	nt	5	-21	1	14	65*
O=C(C[C@@H]1CC[C@@H]2NC[C@H](O)COC[C@H]2O1)Nc1ccccc1	-19	-1	nt	nt	-5	nt
Brc1ccc2nc(-c3ccc(CN4CCC(c5nc6ccccc6[nH]5)CC4)cc3)c(-c3ccccc3)nc2c1	101*	17	nt	nt	11	nt
Cc1ccccc1-c1cc(C(=O)Nc2sc(C(=O)OC(C)C)c(C)c2C#N)c2ccccc2n1	81*	nt	71	43	nt	32
Cc1ccc(C(=O)N/N=C\c2cccc(OC(=O)c3cccc(F)c3)c2)cn1	-46	-50	-32	-38	-18	-6
N#Cc1ccc(-c2ccc([C@@H]3[C@@H]4CN(S(=O)(=O)c5ccc(-c6ccccc6)cc5)C[C@H]3N4)cc2)cc1	75*	7	nt	nt	8	nt
COc1ccccc1-c1ccc2c(c1)[C@H]1[C@H](CCN1S(=O)(=O)c1ccccc1F)[C@@H](CO)N2	53	8	nt	nt	5	nt
C[C@@H]1CN([C@H](C)CO)C(=O)c2cc(NC(=O)Nc3ccc(F)cc3)ccc2O[C@@H]1CN(C)Cc1ccc(Oc2ccccc2)cc1	nt	16	nt	nt	9	nt
COc1ccc(S(=O)(=O)Nc2ccc3c(c2)C(=O)N([C@@H](C)CO)C[C@@H](C)[C@H](CN(C)S(=O)(=O)c2ccc(OC)cc2)O3)cc1	-9	0	nt	nt	9	nt
COc1ccc(C(=O)Nc2ccc3c(c2)OC[C@H](C)NC[C@@H](C)[C@H](OC)CN(C)C3=O)cc1	nt	-3	nt	nt	2	nt
Cc1nc2ccccc2n1/N=C/c1ccc([N+](=O)[O-])s1	62*	14	92*	82*	24	-4
Cc1ccnc(Nc2nc3ccccc3o2)n1	8	48	15	17	54*	40
O=C(NCCc1ccc(Cl)cc1)C12CC3CC(CC(O)(C3)C1)C2	-4	-12	-10	-18	16	58*
CC(Oc1ccc(F)cc1)C(=O)Nc1nc(-c2ccccn2)cs1 (stereo unspecified)	69*	27	62	65*	7	14
CN(C)C1=NC[C@H](Cc2ccccc2)N1CCCC1CCCC1	7	15	86*	-26	-7	4
COCCNC(=O)NC12CC3(C)CC(C)(CC(C)(C3)C1)C2	21	-5	-10	10	4	57*
O=C(C[C@@H]1C[C@@H]2c3cc(NC(=O)Nc4ccccc4)ccc3O[C@@H]2[C@H](CO)O1)NCc1cccnc1	1	-14	nt	nt	0	nt
COc1cc(NC(=O)c2cccc3c(-c4cnn(C)c4)coc23)cc(OC)c1OC	-4	-5	24	nt	73*	nt
CN(C)c1ccc(/C=C2\SC(=O)N(CCc3nnc(N)s3)C2=O)cc1	50	82*	69	83*	89*	73*
Cc1ccc(S(=O)(=O)c2ccc([N+](=O)[O-])o2)cc1	127*	43	95*	96*	?	?
COCC(=O)N1CC(=O)N2[C@@H](CO)[C@@H](c3ccc(C#CC4CCCCC4)cc3)[C@@H]2C1	6	5	nt	nt	7	nt
CCOC(=O)/C(=C\c1ccc(Cl)cc1)c1nc2sc(C)c(C)c2c(=O)[nH]1	-14	nt	23	78*	40	6
SMILES	PAX8 reporter	EWS-Fli inh	Shn3 inh set2	TRPM1 prom inh	LGR2 inh	LMP1 NFkB inh
Cc1ccccc1S(=O)(=O)N1[C@H](C#N)[C@H](c2ccc(C#CC3CCCCC3)cc2)[C@H]1CO	-28	36	nt	nt	76*	nt
CCOc1cccc(/C=N/NC(=O)c2cccnc2)c1O	37	13	70	30	5	8
COc1ccccc1-c1cn(CC[C@@H]2CC[C@H](NC(=O)C3CC3)[C@@H](CO)O2)nn1	8	-6	nt	nt	0	nt
CNC(=O)C[C@@H]1CC[C@@H]2[C@H](COC[C@H](O)CN2Cc2ccccc2F)O1	nt	nt	nt	nt	1	nt
CCCCC1(COC(=O)CCC(=O)O)C(=O)N(c2ccccc2)N(c2ccccc2)C1=O	1	-12	-9	-21	0	3
O=C(NCC(c1ccco1)N1CCc2ccccc21)C(=O)Nc1ccccc1F (stereo unspecified)	-10	-5	-7	2	17	0
O=S(=O)(N[C@H]1CC[C@@H](CCn2cc(C3(O)CCCC3)nn2)O[C@@H]1CO)c1ccc(Cl)cc1	18	2	nt	nt	6	nt
CCOC(=O)C1=C(CC)Nc2ccccc2N=C1NC(=O)c1oc2ccccc2c1C	64*	8	57	23	22	-4
Cc1nc2c(o1)C(=O)c1ccccc1C2=Nc1ccccc1	10	2	94*	94*	16	87*
O=C(Nc1nc(-c2ccccn2)cs1)c1cccc(-n2cnnn2)c1	38	8	98*	42	0	30
COc1ccc(C(=O)N2C[C@H]3[C@@H](c4ccccc42)[C@@H](CO)N3C(=O)c2cccc(F)c2)cc1	6	9	nt	nt	6	nt
Fc1ccc(C2=NN(c3ccccc3)C(c3ccco3)C2)cc1 (stereo unspecified)	-13	-5	-13	-13	-48	-8
Cc1noc(C)c1NC(=O)NCC[C@H]1CC[C@H](NC(=O)Cc2cccnc2)[C@H](CO)O1	-13	4	nt	nt	-3	nt
C[C@H](CO)N1C[C@H](C)[C@@H](CN(C)C(=O)C2CCCCC2)OCCCC[C@H](C)Oc2ccc(NS(=O)(=O)c3ccc(Cl)cc3)cc2C1=O	88*	-11	nt	nt	10	nt
CCC[C@@H](CNC)NC[C@H](Cc1ccccc1)NCCCCc1ccccc1	26	13	49	94*	6	-12
CCOC(=O)c1c(NC(=O)COc2ccccc2F)sc2c1CC(C)(C)NC2(C)C	6	-15	-23	71*	2	-22
CCN1CCN(Cc2ccc(NC(=O)c3cc(NC(=O)c4cc(-c5ccc(OC)cc5)n[nH]4)cc(OC)c3)cc2C(F)(F)F)CC1	?	51*	9	99*	2	-2
